High-throughput results from PubChem BioAssay.
Many of the other results were omitted from the sample, so hits are more common in it than they were.
Bm FixLJ act: activators of Burkholderia fixLJ two-component system | B. multivorans fixK-promoter GFP reporter, 18 h; hits give high values | 29,000 compounds, 0.3% hits | z-score (concentration not given with the values);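 active = replicate mean overnight rise in green fluorescent reporter signal, 3 or more SD over negative controls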
The depositor's hits bear a star.

SMILES | Bm FixLJ act
COc1cccc(-c2nnc(-c3cc4cc(Cl)ccc4oc3=O)o2)c1 | -0.27
CCCCNc1cc(NC2CCCCC2)c2c3c(onc13)-c1ccccc1C2=O | 4.2*
CO[C@@]12CCC(OCCO)CC1N(C(=O)c1ccc(C(C)(C)C)cc1)CC2 (some centres not stated) | -0.89
CC(C)=CCN1CCC2(CCC(CNC(=O)CSc3nnc(C)o3)O2)CC1 (configuration not stated) | -1.1
COc1ccccc1CNC(=O)CCc1c(C)c2ccc(OC)c(C)c2oc1=O | -1.9
COc1ccc(C2=C(Nc3ccc(C)c(C)c3)c3ccccc3C2=O)cc1 | -1.9
O=C(CN1CC(O)C(Cc2ccncc2)C1)NCc1cccs1 (configuration not stated) | -0.6
Cc1cc(C)c(Cn2c3ccccc3c3cnn(CC(=O)NCc4cccs4)c(=O)c32)c(C)c1 | -0.87
CCc1nnc(CNC(=O)N(C)Cc2cc(C3CC3)on2)s1 | -1.8
COc1ccccc1NC(=O)CSc1oc(-c2ccco2)nc1S(=O)(=O)c1ccc(C)cc1 | -1.5
COc1ccc(C2=C(Nc3ccc(Br)c(C)c3)c3ccccc3C2=O)cc1 | 3.1*
CCn1cnnc1CCNC(=O)c1csc2nc(-c3ccccc3C)cn12 | -1.2
CCCOCC(=O)Nc1ccc(NC(=O)CN2CCCCC2)cc1 | 0.4
COc1cccc(OC2CN(C(=O)Cn3nc4ccccc4n3)C2)c1 | 0.57
Cc1ccc(NC(=O)c2oc3ccccc3c2NC(=O)Cc2ccccc2)cc1 | -0.81
COCCNC(=O)CCn1c(=O)c2cc(OC)c(OC)cc2n(CC(=O)Nc2ccccc2OC)c1=O | 4.6*
O=C(Cn1ncc2c3ccccc3n(Cc3ccccc3F)c2c1=O)N1CCCCCC1 | -0.94
CCOc1ccc(CC(=O)N2CCC3(CC2)c2nc[nH]c2CCN3C)cc1 | -0.5
CCCN1CCN(C(=O)Cn2ncc3c4ccccc4n(Cc4cccc(Cl)c4)c3c2=O)CC1 | 14*
Cc1ccc(S(=O)(=O)c2nc(-c3ccccc3Cl)oc2N2CCCCCC2)cc1 | 1.1
CC(=O)c1ccc(NC(=O)C2CCCN(S(=O)(=O)c3ccc(Br)s3)C2)cc1 (configuration not stated) | 3.2*
Cc1cc(C)cc(NC(=O)CSc2oc(-c3ccco3)nc2S(=O)(=O)c2ccccc2)c1 | -1.5
Cc1cc(C(=O)NCc2cc3n(n2)CCCN(C(=O)N(C)C)C3)ccc1F | 0.06
CCCCCCc1cc2cc(-c3nnc(-c4ccc(C)cc4)o3)c(=O)oc2cc1O | 8.6*
O=C(c1cccc2c1NCCC2)N(Cc1ccncc1)CC1CCCO1 (configuration not stated) | -1.8
SMILES | Bm FixLJ act
N#C/C(=C\c1ccc(Cl)cc1)c1nc2ccccc2[nH]1 | 0.71
CC1CCN(C(=O)Cn2ncc3c4ccccc4n(Cc4ccc(Cl)cc4)c3c2=O)CC1 | 7.3*
CC(C)Oc1cccc(-c2cc(-c3cnn(C)c3)c(C#N)c(N)n2)c1 | -0.58
O=C(CCN1CCCCO1)N1CCCC1c1nc(-c2ccccc2)no1 (configuration not stated) | -0.52
Cc1ccc2nc(Nc3cccc(Cl)c3C)c(-n3nc(C)cc3C)nc2c1 | 0.62
O=C1C2=C(Nc3ccccc3SC2c2ccc(C(F)(F)F)cc2)c2ccccc21 (configuration not stated) | 1.4
CCNc1cc(N2CCN(C3CCCCC3)CC2)c2noc3c2c1C(=O)c1ccccc1-3 | -1.1
O=C(O)c1ccccc1Nc1cccc(C(F)(F)F)c1 | -1.5
CCN1CCc2nc3sc(C(=O)c4ccccc4)c(N)c3cc2C1 | 26*
COc1cc(Cl)c(C)cc1Nc1nc2ccccc2nc1NS(=O)(=O)c1ccccc1 | 3.4*
COC1CN(c2nc(-c3ccccc3)nc3c2CCC3)CCC1N (configuration not stated) | -0.97
CC(C)C(=O)N1CCn2nc(CNC(=O)NCCCC3CCOC3)cc2C1 (configuration not stated) | -1.6
CCN1CCN(c2ccc(C(=O)N3CCCC(C(=O)CC(C)C)C3)cn2)CC1 (configuration not stated) | -2
CCOc1ccc(OCC)c(S(=O)(=O)N2CCN(c3cccc(C)c3C)CC2)c1 | 3.4*
Cc1nc2ccc(C(=O)N3CCCC4(CCc5cn[nH]c54)C3)cc2[nH]1 (configuration not stated) | -0.79
CC(C)c1noc(C2CCC(=O)N(CCCN3CCOCC3)C2)n1 (configuration not stated) | -2.1
Cc1ccc(S(=O)(=O)N2CCC[C@]3(CCCC3O)C2)cc1Cl (some centres not stated) | -0.33
Cc1cnn(CCCNC(=O)CCN2CCCCCC2=O)c1 | 0.14
COc1cc(NC(=O)c2cc(-c3ccc4c(c3)OCO4)on2)cc(OC)c1OC | 3.7*
CC(C)c1ccc(/C=C(\C#N)c2nc(-c3cc4ccccc4oc3=O)cs2)cc1 | 1
COc1ccc(/C=C(/C#N)c2nc(-c3ccc(Br)cc3)cs2)cc1 | -1.2
Cc1nc(N(C)C)ncc1C(=O)NC1COCC1Cc1ccncc1 (configuration not stated) | -1.1
CCOc1cccc(C(=O)NC2COCC2Cc2ccncc2)c1 (configuration not stated) | -1.2
Cn1ccnc1NC(=O)CC1CCN(Cc2ccccc2)CC1 | 1.3
Cn1ncc(-c2ccccc2)c1NC(=O)N1CCCC1Cn1cccn1 (configuration not stated) | -1.6
SMILES | Bm FixLJ act
N#C/C(=C\c1ccc(-c2ccc(F)cc2F)o1)c1nc2ccccc2[nH]1 | 14*
CCN1Cc2nc(OC)c(CNC(=O)C(C)N3CCCC3=O)cc2C1=O (configuration not stated) | -1.3
CN(Cc1cnn(C)c1)C(=O)c1cc2n(n1)CCN(Cc1ccccc1)C2 | 0.7
O=C(NCc1cccc(Cl)c1)c1ccc2c(Cl)c3c(nc2c1)CCCC3 | 0.43
Cc1nc(SCc2cccc(Cl)c2)nc2c1CCCC2 | 3*
CC(C)N1CCOC(CC(=O)NCCCc2nc3ccc(Cl)cc3[nH]2)C1 (configuration not stated) | -3.3
c1cc(-c2nc3c(c(NCCC45CCCN4CCC5)n2)CCNC3)ccn1 | -2.6
Cc1ccc(NC(=O)Cc2coc3ccc(C(C)C)cc23)cc1Cl | -1.6
Cc1ccc(C)c(OCC(=O)NC2COCC2Cc2ccncc2)c1C (configuration not stated) | 0.41
Cc1ccc(C)c(NC2=C(c3ccc(C(F)(F)F)cc3)C(=O)c3ccccc32)c1 | 0.58
O=C(c1cccc(Cl)c1)N1CCn2nc(CNc3ncccn3)cc2C1 | -2.3
O=C(CN(CCc1ccccc1)S(=O)(=O)c1ccc(Br)cc1)NCc1ccc(Cl)cc1 | 0.62
OC1CCN(c2ccnc(NC3COCC3Cc3ccnc4ccccc34)n2)CC1 (configuration not stated) | -2.1
Cc1ccoc1C(=O)NCC1CCN(Cc2ccc3ccccc3n2)C1 (configuration not stated) | -0.12
